# Data reported in PubChem BioAssay (NCI).
# The panel holds about 79,000 compounds, 15% with a hit somewhere; the sample as a whole holds those more often. Values without a mark were called inactive. Calls of active or inactive are those of the source. No stated cut-off is given here; in the data, active means growth inhibition above about 70%; inactive means the rest.
# Assays:
# [1] = NCI Yeast Anticancer Drug Screen. Data for the rad52 strain (AID 147);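 further: 0% = growth of vehicle-treated control cultures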; conditions: S. cerevisiae rad52 mutant growth inhibition, hits give high values
# In short: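 Read-out: growth inhibition versus vehicle-treated controls. Cells were a DNA repair-deficient yeast strain treated with compounds.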
# [2] = NCI Yeast Anticancer Drug Screen. Data for the wt1 strain (AID 149);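 further: 0% = growth of vehicle-treated wt1 cultures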; conditions: S. cerevisiae wt1 strain (SPY 50644) growth inhibition, hits give high values
# In short: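 The wt1 strain was treated with compounds, and growth was compared with vehicle-treated cultures to give inhibition.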
# [3] = NCI Yeast Anticancer Drug Screen. Data for the rad50EPP+ strain (AID 151);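 further: 0% = growth of vehicle-treated control cultures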; conditions: S. cerevisiae rad50 mutant strain, hits give high values
# In short: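 Growth inhibition read against vehicle controls in rad50EPP+ yeast, a strain altered in DNA damage repair, after compound exposure.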
# [4] = NCI Yeast Anticancer Drug Screen. Data for the mgt1 strain (AID 153); conditions: S. cerevisiae mgt1 mutant growth inhibition, hits give high values
# In short: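 mgt1 yeast grown with test compound; read-out is growth inhibition versus vehicle-treated cultures.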
# [5] = NCI Yeast Anticancer Drug Screen. Data for the rad50 strain (AID 155);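 further: 0% = growth of vehicle-only cultures of the same strain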; conditions: S. cerevisiae rad50 strain growth inhibition, hits give high values
# In short: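 Cells are treated with compound, grown, and their growth is then scored against vehicle-only cultures of the same repair-deficient yeast strain.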
# [6] = NCI Yeast Anticancer Drug Screen. Data for the mec2-1 strain (AID 157); conditions: S. cerevisiae mec2-1 strain, hits give high values
# In short: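 Yeast mec2-1 mutant treated with compound. Readout: growth inhibition vs vehicle controls.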
# [7] = NCI Yeast Anticancer Drug Screen. Data for the rad14 strain (AID 159);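 further: 0% = growth of vehicle-treated control cultures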; conditions: S. cerevisiae rad14 strain growth inhibition, hits give high values
# In short: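 Readout: yeast growth inhibition, referenced to vehicle-only cultures. Strain bears a defined alteration in DNA damage repair.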
# [8] = NCI Yeast Anticancer Drug Screen. Data for the sgs1 mgt1 strain (AID 161);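 further: 0% = growth of cultures given vehicle only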; conditions: S. cerevisiae sgs1 mgt1 strain, hits give high values
# In short: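 Test agents were incubated with a DNA-repair-mutant yeast strain. Growth was then read and compared against vehicle-treated controls.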
# [9] = NCI Yeast Anticancer Drug Screen. Data for the CLN2oe strain (AID 163);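 further: 0% = growth of vehicle-only control cultures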; conditions: S. cerevisiae CLN2oe strain, hits give high values
# In short: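 Read-out: yeast growth inhibition, expressed relative to vehicle-only controls. The strain bears an engineered cell-cycle alteration.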
# [10] = NCI Yeast Anticancer Drug Screen. Data for the cln2 rad14 strain (AID 165);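 further: 0% = growth equal to vehicle treated cultures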; conditions: S. cerevisiae cln2 rad14 strain, hits give high values
# In short: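 cln2 rad14 yeast strain; compound exposure; growth inhibition read vs vehicle controls.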
# [11] = NCI Yeast Anticancer Drug Screen. Data for the bub3 strain (AID 167); conditions: S. cerevisiae bub3 mutant strain, hits give high values
# In short: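 Part of a panel of yeast mutants defective in DNA damage repair or cell cycle regulation. Each strain is grown with compound, and inhibition is calculated relative to solvent-treated cultures.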
# [12] = NCI Yeast Anticancer Drug Screen. Data for the wt2 strain (AID 169);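 further: 0% = growth of vehicle-treated yeast cultures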; conditions: S. cerevisiae wt2 strain growth inhibition, hits give high values
# In short: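 Read-out: growth inhibition versus vehicle-treated control cultures after compound exposure of the yeast strain.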
# [13] = NCI Yeast Anticancer Drug Screen. Data for the mlh1 strain (AID 171);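 further: 0% = growth of vehicle-treated control cultures of the same strain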; conditions: S. cerevisiae mlh1 strain growth inhibition, hits give high values
# In short: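 Read-out: growth inhibition versus vehicle controls. Strain: engineered yeast with a defined DNA repair or cell cycle defect, compound-treated.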
# [14] = NCI Yeast Anticancer Drug Screen. Data for the sgs1 strain (AID 173);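 further: 0% = growth of vehicle-only control cultures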; conditions: S. cerevisiae sgs1 mutant, hits give high values
# In short: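 Read-out: yeast growth inhibition relative to vehicle controls, following compound exposure of a strain with a defined DNA repair/cell cycle alteration.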
# [15] = NCI Yeast Anticancer Drug Screen. Data for the mlh1 rad18 strain (AID 175); conditions: S. cerevisiae mlh1 rad18 strain growth inhibition, hits give high values
# In short: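 Yeast w/ defined DNA-repair lesions; compound exposure; growth vs vehicle controls → % inhibition.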
# [16] = NCI Yeast Anticancer Drug Screen. Data for the rad18 strain (AID 177); conditions: S. cerevisiae rad18 mutant growth inhibition, hits give high values
# In short: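 Readout: growth inhibition vs vehicle controls. Cells: genetically altered yeast strain, DNA repair defect.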
# [17] = at 5.0 µM (retest, dose inferred, filed as 0.5)
# [18] = at 50.0 µM (retest, dose inferred, filed as 5.0)
smiles,measurement,setting,value
CCC(=O)Oc1c(Cl)cc(Cl)c2ccccc12,growth inhibition,[1]; at 1.2 µM,-2%
same,growth inhibition,[1]; at 3.7 µM,-2%
same,growth inhibition,[1]; at 11.0 µM,-1%
same,growth inhibition,[1]; at 33.0 µM,4%
same,growth inhibition,[1]; at 100.0 µM,54%
same,growth inhibition,[2]; at 1.2 µM,-4%
same,growth inhibition,[2]; at 3.7 µM,-4%
same,growth inhibition,[2]; at 11.0 µM,-4%
same,growth inhibition,[2]; at 33.0 µM,-6%
same,growth inhibition,[2]; at 100.0 µM,13%
same,growth inhibition,[3]; at 1.2 µM,-2%
same,growth inhibition,[3]; at 3.7 µM,4%
same,growth inhibition,[3]; at 11.0 µM,10%
same,growth inhibition,[3]; at 33.0 µM,15%
same,growth inhibition,[3]; at 100.0 µM,49%
same,growth inhibition,[4]; at 1.2 µM,-8%
same,growth inhibition,[4]; at 3.7 µM,-10%
same,growth inhibition,[4]; at 11.0 µM,-2%
same,growth inhibition,[4]; at 33.0 µM,3%
same,growth inhibition,[4]; at 100.0 µM,28%
same,growth inhibition,[5]; at 1.2 µM,-5%
same,growth inhibition,[5]; at 3.7 µM,-4%
same,growth inhibition,[5]; [17],8%
same,growth inhibition,[5]; at 11.0 µM,-1%
same,growth inhibition,[5]; at 33.0 µM,5%
same,growth inhibition,[5]; [18],-53%
same,growth inhibition,[5]; at 50.0 µM,20.1%
same,growth inhibition,[5]; at 100.0 µM,35%
same,growth inhibition,[6]; at 1.2 µM,-2%
same,growth inhibition,[6]; at 3.7 µM,-2%
same,growth inhibition,[6]; [17],-9%
same,growth inhibition,[6]; at 11.0 µM,-2%
same,growth inhibition,[6]; at 33.0 µM,0%
same,growth inhibition,[6]; [18],-1%
same,growth inhibition,[6]; at 50.0 µM,-8.5%
same,growth inhibition,[6]; at 100.0 µM,32%
same,growth inhibition,[7]; at 1.2 µM,-7%
same,growth inhibition,[7]; at 3.7 µM,-4%
same,growth inhibition,[7]; at 11.0 µM,0%
same,growth inhibition,[7]; at 33.0 µM,9%
same,growth inhibition,[7]; at 100.0 µM,39%
same,growth inhibition,[8]; [17],-9%
same,growth inhibition,[8]; [18],49%
same,growth inhibition,[8]; at 50.0 µM,32%
same,growth inhibition,[9]; at 1.2 µM,-5%
same,growth inhibition,[9]; at 3.7 µM,-2%
same,growth inhibition,[9]; at 11.0 µM,-7%
same,growth inhibition,[9]; at 33.0 µM,-6%
same,growth inhibition,[9]; at 100.0 µM,22%
same,growth inhibition,[10]; [17],-16%
same,growth inhibition,[10]; [18],18%
same,growth inhibition,[10]; at 50.0 µM,15.2%
same,growth inhibition,[11]; at 1.2 µM,-4%
same,growth inhibition,[11]; at 3.7 µM,-6%
same,growth inhibition,[11]; [17],2%
same,growth inhibition,[11]; at 11.0 µM,-9%
same,growth inhibition,[11]; at 33.0 µM,-12%
same,growth inhibition,[11]; [18],-5%
same,growth inhibition,[11]; at 50.0 µM,12.1%
same,growth inhibition,[11]; at 100.0 µM,3%
same,growth inhibition,[12]; at 1.2 µM,-4%
same,growth inhibition,[12]; at 3.7 µM,-5%
same,growth inhibition,[12]; at 11.0 µM,-5%
same,growth inhibition,[12]; at 33.0 µM,-5%
same,growth inhibition,[12]; at 100.0 µM,20%
same,growth inhibition,[13]; at 1.2 µM,-2%
same,growth inhibition,[13]; at 3.7 µM,-2%
same,growth inhibition,[13]; at 11.0 µM,0%
same,growth inhibition,[13]; at 33.0 µM,10%
same,growth inhibition,[13]; at 100.0 µM,38%
same,growth inhibition,[14]; at 1.2 µM,-4%
same,growth inhibition,[14]; at 3.7 µM,-3%
same,growth inhibition,[14]; at 11.0 µM,2%
same,growth inhibition,[14]; at 33.0 µM,9%
same,growth inhibition,[14]; at 100.0 µM,43%
same,growth inhibition,[15]; [17],-10%
same,growth inhibition,[15]; [18],77% (active)
same,growth inhibition,[15]; at 50.0 µM,10.9%
same,growth inhibition,[16]; at 1.2 µM,-3%
same,growth inhibition,[16]; at 3.7 µM,1%
same,growth inhibition,[16]; at 11.0 µM,1%
same,growth inhibition,[16]; at 33.0 µM,5%
same,growth inhibition,[16]; at 100.0 µM,73% (active)
